Screens: PubChem, Broad Institute
esBAF inh: blocks esBAF chromatin remodeling in mouse ES cells; actives 2% (n = 350,000); Bmi1-luciferase knock-in reporter, 24 h; 100% = twice the neutral-well signal; reporter increase, % at 12.5 µM; in the data active = activation above about 40%; inconclusive = no clear call, values can overlap the other calls;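 note: 0% = median of the plate's neutral control wells and 100% = double that signal; a rise in the Bmi1 reporter signal indicates esBAF inhibition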
HSF-1 act: increases HSF-1 driven luciferase reporter signal. actives 1.7% (n = 300,000). activation, % at 9 µM. NIH3T3-HGL HSF-1 luciferase reporter, MG132, 8 h; 100% = twice DMSO control signal;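 active = mean replicate activation of at least 50% with a set share of replicates each reaching 50%; inconclusive = only one of those two conditions met; inactive = mean below 50% and too few replicates reaching it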;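 note: 0% = median of the neutral control wells and 100% = twice that signal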
Wnt act: activators of Wnt/beta-catenin signaling; Wnt/beta-catenin reporter cell assay, activator, plate reader; activation, % at 9.35 µM; actives 1.2% (n = 300,000); AID 743398; in the data active = activation above about 30%, passing the limit was not always enough; inconclusive = no clear call, values can overlap the other calls;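 note: 0% = neutral control wells and 100% = positive control wells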
HSF1 inh: HSF1 inhibition. AID 2098. activity change, negative = inhibition, % at 7.5 µM (by protocol). NIH3T3-HGL HSE-luciferase, MG132-induced, luminescence 8 h; stronger effect = lower value. actives 0.77% (n = 300,000);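 active = more than half of replicate wells show activity change below -50%, luminescence cut by over half; inconclusive = some wells, but at most half, below -50%; inactive = no replicate well below -50%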;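 note: luciferase reports HSF-1 transcriptional activity via heat shock element; 0% = median of DMSO wells and -100% = zero luminescence signal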
MITF act: increases MITF-driven TRPM1 promoter luciferase signal; SK-MEL-5 TRPM1-promoter luciferase, 24 h; % of positive control, neutral wells = 0; activation, % at 12.5 µM; actives 0.75% (n = 300,000);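 active = mean activation of at least 80% with every replicate also reaching 80%; inconclusive = mean reaches 80% but some replicate falls short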;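 note: 0% = neutral control wells and 100% = parthenolide positive control wells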
The depositor's hits bear a star; ? = inconclusive; / = no result shown. An excerpt weighted towards active compounds, which were near 3.8% of everything screened.

SMILES	esBAF inh	HSF-1 act	Wnt act	HSF1 inh	MITF act
COc1cccc(N=c2oc3ccccc3cc2-c2nc3ccccc3[nH]2)c1	-18.3	71.0*	46.7*	24.6	-11.0
C[C@H](CO)N1C[C@H](C)[C@H](CN(C)C)OCc2cn(nn2)CCCC1=O	-6.2	/	/	/	/
COc1ccc(CC(=O)Nc2ccc(-c3cn4ccc(C)cc4n3)cc2)cc1	58.0*	?	/	28.3	-6.0
Cc1ccc(C)c(CSc2nnc(-c3ccccn3)n2N)c1	8.9	-2.2	-4.2	-4.3	/
Cn1ccnc1SCC(=O)Nc1ccc(Oc2ccccc2)cc1	49.8*	10.3	6.9	17.5	?
Cc1cc(C(=O)Nc2ccc(Cl)cc2)c(C)n1-c1ccccc1	/	-91.8	1.4	-90.3*	/
CN1C(=O)C2(c3ccccc31)N(C)CC(c1ccccn1)C21SC(=S)N(Cc2ccco2)C1=O (stereo not given)	/	84.9*	-4.1	34.2	-9.6
COc1ccc(C(=O)Nc2cnc(NC(=O)c3cccs3)cc2C)cc1	46.9*	0.3	6.1	4.8	14.3
O=C(NCC1CCCO1)c1ccc(COc2ccccc2)cc1 (stereo not given)	48.7*	-8.6	8.9	6.0	21.0
COc1ccc(NC2=Nc3ccccc3N3C2=Nc2c(c(C)nn2-c2ccc(C)cc2)C3c2cccnc2)cc1 (stereo not given)	4.6	-85.8	/	-81.0*	-5.6
c1ccc2oc(-c3csc(NCC4CCCO4)n3)cc2c1 (stereo not given)	/	51.5*	-0.8	35.1	59.3
Cc1ccc(S(=O)(=O)N(C)C[C@H]2Oc3ccc(NC(=O)Nc4ccc(F)cc4)cc3C(=O)N([C@H](C)CO)C[C@@H]2C)cc1	1.3	/	/	/	/
CCOc1ccc(-n2c(C)c(C(C)=O)c(C(C)=O)c2C)cc1	-7.6	-9.7	/	0.2	-2.4
CC(=O)c1ccc(NC(=S)N2C(C)CCCC2C)cc1 (stereo not given)	/	58.9*	/	17.4	/
N#C[C@@H]1[C@@H](c2ccc(C#Cc3ccccc3F)cc2)[C@@H](CO)N1C(=O)C1CCCCC1	50.9*	/	/	/	/
COC(=O)N/N=C/c1cccc(OC(=O)c2ccc3c(c2)OCO3)c1	5.0	3.0	-0.9	-0.3	/
COC1CC(C)C(OC)c2cc(O)cc(c2O)NC(=O)C(C)=CC=CC(C)C(OC(N)=O)C(C)=CC(C)C1OC (stereo not given)	/	/	-6.7	/	/
COc1ccc(NC(=O)Nc2ccc3c(c2)CC(=O)N([C@H](C)CO)C[C@@H](C)[C@@H](CN(C)C(=O)Nc2ccc(OC)cc2)O3)cc1	6.3	/	/	/	/
C=CCOc1c(CNc2ccc(C(=O)O)cc2)cccc1OCC	43.8*	16.9	/	-0.7	64.7
O=C(CC(SCCO)c1ccc(F)cc1)c1ccco1 (stereo not given)	0.8	-6.8	/	2.1	10.0
Cc1cccc(N(CC(=O)NCc2ccc(F)cc2)C(=O)c2csnn2)c1C	/	52.2*	-0.2	13.3	2.5
Nc1nc2c(s1)CCc1c-2cnn1-c1ccccc1	-6.2	71.5*	/	53.0	8.7
Cc1c(C(=O)NCc2ccco2)sc2nc(-c3ccccc3)cn12	48.3*	7.7	18.5	5.1	/
NCc1cccc(-n2cccn2)c1	2.8	-3.4	/	-6.5	4.5
Cc1cc(C(=O)Nc2cccc3c2O[C@@H](CN(C)Cc2ccc(C(F)(F)F)cc2)[C@H](C)CN([C@@H](C)CO)C3=O)n(C)n1	-1.1	/	/	/	/
SMILES	esBAF inh	HSF-1 act	Wnt act	HSF1 inh	MITF act
O=C(NC1CCCC1)C(c1ccco1)N(C(=O)c1ccco1)c1ccccc1 (stereo not given)	3.2	-6.5	0.0	-1.6	-3.7
CCC(=O)Nc1ccc2c(c1)OC[C@@H](C)N(Cc1ccccc1)C[C@H](C)[C@H](OC)CN(C)C2=O	3.2	/	/	/	/
O=C(NCc1ccccc1)c1noc2c1CCCCC2	34.4	31.7	/	12.2	101.2*
O=C(N1CCCCC1)N1CCN(S(=O)(=O)c2ccccc2)CC1	1.3	-76.5	2.3	-70.9*	1.9
C[C@@H]1CN([C@@H](C)CO)C(=O)c2cc(NS(=O)(=O)c3ccc(Cl)cc3)ccc2O[C@H]1CN(C)CC1CCCCC1	3.0	/	/	/	/
C[C@H]1CN([C@@H](C)CO)C(=O)c2cc(NS(C)(=O)=O)ccc2O[C@H]1CN(C)Cc1ccc(C(=O)O)cc1	5.7	/	/	/	/
Cc1noc(C)c1CSc1nc2ccccc2[nH]1	-8.0	0.0	-1.6	2.0	3.7
C[C@H]1CN([C@@H](C)CO)C(=O)c2cc(NS(C)(=O)=O)ccc2O[C@@H]1CN(C)CC1CCCCC1	-0.4	/	/	/	/
CC(=O)N1[C@@H]2c3ccc(-c4ccccc4F)c(=O)n3C[C@@H]2[C@@H](CO)[C@@H]1C(=O)NCC1CC1	4.2	/	/	/	/
Cc1ccccc1C(=O)c1cccn1CC(=O)NCc1cccc(Cl)c1	64.0*	15.5	4.6	12.4	39.5
CO[C@@H]1CN(C)C(=O)c2ccc(NC(C)=O)cc2OC[C@H](C)N(C(=O)c2ccncc2)C[C@H]1C	4.0	/	/	/	/
CCCC(=O)Nc1ccc2c(c1)OC[C@H](C)N(C(=O)C1CCCC1)C[C@@H](C)[C@@H](OC)CN(C)C2=O	0.8	/	/	/	/
CC(=O)NCC1=C(NC(C)=O)C2CC1C(C)(C)C2C (stereo not given)	/	-64.5	/	-53.0*	/
O=C(COc1ccc(Cl)cc1Cl)NC(=S)Nc1ccccc1C(=O)O	/	19.0	/	7.3	/
CC(C)CC#Cc1ccc2c(c1)O[C@H](CN(C)C(=O)Cc1ccccc1)[C@H](C)CN([C@@H](C)CO)S2(=O)=O	-3.3	/	/	/	/
CNC[C@@H]1Oc2ccc(NC(=O)Nc3c(C)noc3C)cc2CC(=O)N([C@@H](C)CO)C[C@H]1C	0.3	/	/	/	/
CCCCOC(=O)c1ccc(NC(=O)c2cnccn2)cc1	33.3	15.8	/	10.4	33.0
COc1ccc(-c2ccc([C@@H]3[C@@H](C#N)N(C(=O)c4cccc(F)c4)[C@H]3CO)cc2)cc1	-0.8	/	/	/	/
COc1ccc(-c2nnc(-c3ccc(C)cc3)o2)cc1	24.5	53.4*	35.4*	23.1	53.6
O=C(/C=C/Nc1ccc(F)cc1)c1cccs1	6.6	64.9*	/	32.4	5.0
CCC(=O)Nc1ccc2c(c1)C(=O)N(C)C[C@H](OC)[C@@H](C)CN(C(=O)CN(C)C)[C@H](C)CO2	1.0	/	/	/	/
O=C(C[C@H]1CC[C@@H]2[C@H](COC[C@H](O)CN2C(=O)Nc2ccc(F)cc2)O1)NC1Cc2ccccc2C1	1.2	/	/	/	/
C[C@@H]1CN([C@@H](C)CO)C(=O)c2cc(NC(=O)Nc3ccc4c(c3)OCO4)ccc2O[C@H]1CN(C)S(C)(=O)=O	-0.8	/	/	/	/
Cc1cc(C)n(-c2ccc(C(=O)OCc3nnc(-c4ccccc4)o3)cc2)n1	45.6*	1.6	/	-0.9	14.0
O=C(C[C@@H]1CC[C@H]2[C@@H](COC[C@@H](O)CN2S(=O)(=O)c2cccc(F)c2)O1)Nc1ccccc1	4.0	/	/	/	/
COc1ccc(C(=O)CSc2nccn2C)cc1	42.2*	11.1	16.7	7.9	79.0
N#CC(Cc1ccc(OC(F)F)cc1)c1nc2ccccc2[nH]1 (stereo not given)	59.6*	58.9*	25.0	20.7	91.1*
CC1CC(=O)Nc2ccccc2N1C(=O)Nc1ccc(F)cc1 (stereo not given)	/	7.1	39.0*	-7.6	/
CCOC(=O)c1c(C)[nH]c(C(=O)Nc2ccc(C)c(Cl)c2)c1C	/	63.3*	/	33.1	/
